Inconclusive results are not listed. A call without a number means that no potency is given here. Activity calls are given as the source filed them. Calls follow the shape of the dose curve; as a rule, active = well fitted curve in the direction sought with a large enough effect; inconclusive = small, poorly fitted or top-dose-only effect, or another doubt; inactive = no such curve, though single readings can be large; an effect the other way counts as inactive or inconclusive.
Tests used:
[1] = biological target: ATP-dependent 6-phosphofructokinase (Trypanosoma brucei brucei) (UniProt O15648); assay: qHTS Assay to Find Inhibitors of T. brucei phosphofructokinase: hit validation (AID 492961);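 also: luminescence reports ADP formed as PFK phosphorylates fructose-6-phosphate with ATP; series mostly up to about 51 µM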
Method in brief: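 ADP-Glo luminescence read-out of ADP formed by 1.25 nM PFK from 0.1 mM ATP and 0.5 mM F6P (TEA pH 8.0, 45 min, RT). Compounds titrated; activity normalized to no-enzyme and full-enzyme controls.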

[2] = biological target: Ubiquitin carboxyl-terminal hydrolase 1 (Homo sapiens) (UniProt O94782); assay: Inhibitors of USP1/UAF1: Pilot qHTS (AID 504865);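 also: rhodamine fluorescence freed from ubiquitin-rhodamine substrate followed over time; top concentration of the series differs between compounds; nearly all actives have a fitted effect of over 35% in size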
Method in brief: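 1nM USP1/UAF1 + cpd, 15 min RT; start w/ Ub-Rho 150nM final; kinetic FL 480/540 nm, 6 reads q60 s. Buffer 50mM HEPES pH 7.8, 0.5mM EDTA, 1mM TCEP, 0.01% Tween-20, 0.1 mg/ml BSA.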

Sequence of ATP-dependent 6-phosphofructokinase (Trypanosoma brucei brucei) (O15648 whole entry, looked up): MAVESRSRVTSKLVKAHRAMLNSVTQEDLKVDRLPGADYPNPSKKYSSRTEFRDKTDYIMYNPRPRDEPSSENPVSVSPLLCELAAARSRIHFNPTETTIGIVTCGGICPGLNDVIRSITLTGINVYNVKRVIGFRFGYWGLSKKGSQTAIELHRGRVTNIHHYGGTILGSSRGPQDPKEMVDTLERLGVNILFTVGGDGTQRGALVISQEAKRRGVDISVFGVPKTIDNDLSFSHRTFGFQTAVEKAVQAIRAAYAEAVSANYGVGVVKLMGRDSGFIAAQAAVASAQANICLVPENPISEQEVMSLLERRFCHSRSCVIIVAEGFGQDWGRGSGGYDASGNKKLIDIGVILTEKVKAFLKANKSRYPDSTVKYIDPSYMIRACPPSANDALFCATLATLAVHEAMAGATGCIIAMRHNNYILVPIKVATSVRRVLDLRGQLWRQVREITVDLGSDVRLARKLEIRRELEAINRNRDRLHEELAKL
Sequence of Ubiquitin carboxyl-terminal hydrolase 1 (Homo sapiens) (O94782 whole entry, looked up): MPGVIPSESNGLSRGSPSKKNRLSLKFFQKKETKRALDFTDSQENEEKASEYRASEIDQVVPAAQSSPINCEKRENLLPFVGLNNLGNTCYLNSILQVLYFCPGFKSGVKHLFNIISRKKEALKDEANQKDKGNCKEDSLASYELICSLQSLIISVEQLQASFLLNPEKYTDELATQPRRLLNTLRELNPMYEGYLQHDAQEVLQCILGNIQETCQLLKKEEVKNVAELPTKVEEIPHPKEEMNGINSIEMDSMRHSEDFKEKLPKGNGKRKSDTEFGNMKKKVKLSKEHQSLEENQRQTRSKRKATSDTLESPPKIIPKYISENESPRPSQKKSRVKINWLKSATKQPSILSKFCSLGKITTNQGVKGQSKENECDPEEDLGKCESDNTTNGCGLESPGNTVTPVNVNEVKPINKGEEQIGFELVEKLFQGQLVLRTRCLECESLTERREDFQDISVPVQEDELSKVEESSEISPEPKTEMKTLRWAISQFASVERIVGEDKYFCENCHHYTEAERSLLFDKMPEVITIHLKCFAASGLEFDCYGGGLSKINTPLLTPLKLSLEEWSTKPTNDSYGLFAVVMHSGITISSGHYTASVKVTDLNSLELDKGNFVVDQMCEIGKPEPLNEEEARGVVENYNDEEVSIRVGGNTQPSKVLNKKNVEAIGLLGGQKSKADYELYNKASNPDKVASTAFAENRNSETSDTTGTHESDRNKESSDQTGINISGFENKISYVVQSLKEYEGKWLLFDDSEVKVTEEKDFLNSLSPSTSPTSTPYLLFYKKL

SMILES	outcome [1]	Potency [2]
CC(=O)Nc1ccc(OCCOCCOc2ccc(NC(C)=O)cc2)cc1	inactive	inactive
c1ccc2[nH]ccc2c1	inactive	inactive
COc1cc(O)cc(O)c1	inactive	inactive
NC(=O)c1ccc([N+](=O)[O-])cc1Cl	inactive	inactive
Cc1ccc(S(=O)(=O)NC(=O)NC2CCCCCCC2)cc1	inactive	inactive
O=C(NCN1CCOCC1)c1cnccn1	inactive	inactive
CCN(CC)S(=O)(=O)c1ccc(C(=O)O)cc1	inactive	inactive
CC(CN(C)C)C(C)(O)Cc1ccc(Cl)cc1 (centres undefined)	inactive	inactive
CN/C(=C\[N+](=O)[O-])NCCSCc1csc(CN(C)C)n1	inactive	inactive
COC(=O)c1cccnc1	inactive	inactive
COC(=O)c1ccccc1C(=O)c1ccc(OCCN2CCCCC2)cc1	inactive	inactive
Cc1ccccc1N=Nc1ccc(N=Nc2c(O)ccc3ccccc23)c(C)c1	inactive	inactive
Cc1ccsc1C(=CCCN1CCC[C@@H](C(=O)O)C1)c1sccc1C	inactive	inactive
C[N+](C)(C)CC[N+]1(C)Cc2c(Cl)c(Cl)c(Cl)c(Cl)c2C1	inactive	inactive
CCN(CC)CC1CCCCN1CC(=O)N1c2ccccc2C(=O)Nc2cccnc21 (centres undefined)	inactive	inactive
CC(CSC(=O)c1ccccc1)C(=O)N1C[C@@H](Sc2ccccc2)C[C@H]1C(=O)O (some centres undefined)	inactive	inactive
CC[N+](C)(CC)CCOC(=O)C1c2ccccc2Oc2ccccc21	inactive	inactive

Reference: PubChem BioAssay (NCATS)
